Reference: PubChem BioAssay
Calls of active or inactive are those of the source.

Columns and labels:
[1] = E. coli DRC41 culture turbidity changes, primary screen, E. coli filamentation inducer project, strain DRC41, OD650, 48 h (AID 1152);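 also: E. coli MC1000 strain DRC41 lacking acrAB efflux pump and sulA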; settings: E. coli DRC41 (acrAB sulA), higher = more signal, called active from +8 up or from −8 down
[2] = small-molecule binders of probe aLefty1, primary screen, biochemical, small-molecule microarray, 635/667 nm fluorescence (AID 1153); settings: higher = more signal;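 also: score merges spot fluorescence with signal-to-noise ratio from the scanned slide images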
[3] = PSAC antagonists in infected red cells, primary screen, cell-based, P. falciparum Indochina, OD700, 1 h (AID 1154); settings: P. falciparum Indochina infected RBC osmotic lysis, higher = more signal, called active from +8 up or from −8 down
[4] = PSAC antagonists in infected red cells, primary screen, cell-based, P. falciparum Indochina, OD700, 2 h (AID 1155);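 also: lysis reports solute entry through the parasite surface anion channel PSAC; channel blockers reduce lysis of infected cells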; settings: P. falciparum Indochina infected erythrocytes, osmotic lysis OD700; higher = more signal, called active from +8 up or from −8 down
[5] = osmotic lysis modulators in infected erythrocytes, primary screen, PSAC antagonist project, cell-based, P. falciparum Indochina, OD700, 3 h (AID 1156); settings: higher = more signal, called active from +8 up or from −8 down
[6] = PSAC antagonists in infected red cells, primary screen, cell-based, P. falciparum Indochina, OD700, 18 h (AID 1157); settings: P. falciparum Indochina infected erythrocytes, osmotic lysis OD700, 18 h; higher = more signal, called active from +8 up or from −8 down
[7] = modulators of S6 phosphorylation in cells, primary screen, cell-based, A549, cytoblot, luminescence, serum-stimulated (AID 1158); settings: A549 phospho-S6 cytoblot, 5 h, higher = more signal;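 also: serum-stimulated A549 lung adenocarcinoma cells; signal is phosphorylated S6 detected by cytoblot immunostaining with HRP secondary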
[8] = molecular target: NADPH oxidase 2 (Homo sapiens) (UniProt P04839); assay: NOX2-dependent H2O2 signal modulators, primary screen, NOX inhibitor project, cell-based, HEK293-NOX2, PMA-stimulated, Amplex Red fluorescence (AID 1159); settings: 45 min, higher = more signal, called active from +8 up or from −8 down; also: test concentration not given here
Sequence of NADPH oxidase 2 (Homo sapiens) (P04839 whole entry, looked up): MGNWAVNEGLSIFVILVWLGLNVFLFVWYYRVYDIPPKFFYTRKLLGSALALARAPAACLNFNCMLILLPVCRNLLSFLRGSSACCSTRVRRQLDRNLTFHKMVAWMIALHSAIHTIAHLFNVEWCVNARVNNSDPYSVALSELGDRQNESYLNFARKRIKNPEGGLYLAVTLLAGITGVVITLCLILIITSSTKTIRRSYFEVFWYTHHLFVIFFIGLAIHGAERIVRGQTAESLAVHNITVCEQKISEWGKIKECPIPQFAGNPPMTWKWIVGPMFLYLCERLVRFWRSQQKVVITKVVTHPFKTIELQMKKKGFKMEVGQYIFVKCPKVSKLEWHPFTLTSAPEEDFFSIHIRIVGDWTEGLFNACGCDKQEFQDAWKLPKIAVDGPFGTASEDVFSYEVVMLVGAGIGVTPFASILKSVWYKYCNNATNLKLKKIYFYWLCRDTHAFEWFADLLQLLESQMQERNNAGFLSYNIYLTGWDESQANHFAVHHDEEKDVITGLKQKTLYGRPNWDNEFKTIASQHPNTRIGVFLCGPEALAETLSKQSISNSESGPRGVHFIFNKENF

[9] = molecular target: NADPH oxidase 4 (Homo sapiens) (UniProt Q9NPH5); assay: NOX4-dependent H2O2 signal modulators, primary screen, NOX inhibitor project, cell-based, HEK293-NOX4, tetracycline-induced, Amplex Red fluorescence (AID 1160); settings: 45 min, higher = more signal, called active from +8 up or from −8 down
Sequence of NADPH oxidase 4 (Homo sapiens) (Q9NPH5 whole entry, looked up): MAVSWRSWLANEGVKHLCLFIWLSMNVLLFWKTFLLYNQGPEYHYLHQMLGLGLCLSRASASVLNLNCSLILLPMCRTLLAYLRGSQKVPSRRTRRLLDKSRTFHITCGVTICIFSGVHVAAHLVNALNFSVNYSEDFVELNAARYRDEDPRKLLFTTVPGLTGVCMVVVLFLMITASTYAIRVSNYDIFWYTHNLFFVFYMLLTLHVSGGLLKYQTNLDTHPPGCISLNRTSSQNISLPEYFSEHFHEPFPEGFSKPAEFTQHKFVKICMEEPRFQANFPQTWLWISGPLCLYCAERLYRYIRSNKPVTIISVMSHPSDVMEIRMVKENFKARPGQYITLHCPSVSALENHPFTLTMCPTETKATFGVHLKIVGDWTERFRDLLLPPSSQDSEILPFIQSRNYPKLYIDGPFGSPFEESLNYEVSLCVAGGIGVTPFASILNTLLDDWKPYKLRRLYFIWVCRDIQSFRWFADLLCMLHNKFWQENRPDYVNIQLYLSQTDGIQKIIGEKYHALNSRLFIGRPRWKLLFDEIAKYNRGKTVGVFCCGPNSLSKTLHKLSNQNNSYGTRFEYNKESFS

[10] = molecular target: NADPH oxidase 5 (Homo sapiens) (UniProt Q96PH1); assay: NOX5-dependent H2O2 signal modulators, primary screen, NOX inhibitor project, cell-based, HEK293-NOX5, Amplex Red fluorescence (AID 1161); settings: HEK293-NOX5, ionomycin, 45 min, higher = more signal
Sequence of NADPH oxidase 5 (Homo sapiens) (Q96PH1 whole entry, looked up): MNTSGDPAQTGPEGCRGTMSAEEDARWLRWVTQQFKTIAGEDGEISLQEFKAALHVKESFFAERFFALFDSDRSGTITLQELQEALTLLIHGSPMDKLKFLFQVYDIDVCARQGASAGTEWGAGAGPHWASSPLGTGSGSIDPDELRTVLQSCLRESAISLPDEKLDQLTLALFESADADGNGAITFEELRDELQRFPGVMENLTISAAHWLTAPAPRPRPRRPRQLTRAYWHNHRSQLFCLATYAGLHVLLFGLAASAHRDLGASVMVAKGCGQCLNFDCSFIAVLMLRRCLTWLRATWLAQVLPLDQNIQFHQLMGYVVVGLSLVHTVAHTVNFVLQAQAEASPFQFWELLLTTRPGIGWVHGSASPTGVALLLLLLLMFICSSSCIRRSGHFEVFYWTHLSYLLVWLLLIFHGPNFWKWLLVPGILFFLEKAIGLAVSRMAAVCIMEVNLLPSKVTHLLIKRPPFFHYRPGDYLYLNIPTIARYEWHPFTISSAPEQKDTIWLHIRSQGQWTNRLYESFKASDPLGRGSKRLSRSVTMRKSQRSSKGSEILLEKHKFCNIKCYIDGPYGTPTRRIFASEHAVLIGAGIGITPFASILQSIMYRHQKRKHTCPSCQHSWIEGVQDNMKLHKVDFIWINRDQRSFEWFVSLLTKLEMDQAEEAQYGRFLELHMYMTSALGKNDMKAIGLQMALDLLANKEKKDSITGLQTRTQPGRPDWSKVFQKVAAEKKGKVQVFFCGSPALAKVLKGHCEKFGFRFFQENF

[11] = A549 cell viability effects, profiling panel, calcein-AM fluorescence, 48 h, basal (AID 1162); settings: higher = more signal; also: test concentration not given here
[12] = adipocyte viability effects, profiling panel, cell-based, 3T3-L1 adipocytes, calcein-AM fluorescence, 48 h, basal (AID 1163); settings: 3T3-L1 adipocytes viability, higher = more signal; also: test concentration not given here
[13] = HepG2 cell viability effects, profiling panel, calcein-AM fluorescence, 48 h, basal (AID 1164); settings: higher = more signal; also: test concentration not given here
[14] = MM1S cell viability effects, profiling panel, calcein-AM fluorescence, 48 h, basal (AID 1165); settings: higher = more signal;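 also: viability of MM1S multiple myeloma cells under basal unstimulated conditions; test concentration not given here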
[15] = basal RPMI8226 viability, no added stimulus, profiling panel, cell-based, calcein-AM fluorescence, 48 h, PK04 Diversity Set (AID 1166); settings: RPMI8226 myeloma viability, higher = more signal;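 also: cells grown under basal conditions without added stimulus; test concentration not given here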
[16] = basal HepG2 mitochondrial membrane potential changes, profiling panel, cell-based, JC-1 fluorescence, 24 h, 100 nL compound (AID 1167); settings: higher = more signal; also: test concentration not given here
[17] = basal 3T3-L1 adipocyte mitochondrial potential changes, profiling panel, cell-based, JC-1 fluorescence, 3T3-L1 adipocytes, 24 h, 100 nL compound (AID 1168); settings: JC-1 mitochondrial fluorescence, higher = more signal, called active from +8 up or from −8 down; also: test concentration not given here
[18] = basal RPMI8226 mitochondrial membrane potential changes, profiling panel, cell-based, JC-1 fluorescence, 24 h, 100 nL compound (AID 1169); settings: RPMI8226 myeloma, JC-1 mitochondrial potential fluorescence, higher = more signal; also: test concentration not given here
[19] = basal MM1S mitochondrial membrane potential changes, profiling panel, cell-based, JC-1 fluorescence, 24 h, 100 nL compound (AID 1170); settings: higher = more signal; also: test concentration not given here
[20] = A549 lung cancer cell viability effects, profiling panel, resazurin fluorescence, 24 h, PK04 Diversity Set (AID 1171); settings: higher = more signal, called active from +8 up or from −8 down; also: test concentration not given here

SMILES | z-score [1] | composite z-score [2] | z-score [3] | z-score [4] | z-score [5] | z-score [6] | z-score [7] | z-score [8] | z-score [9] | z-score [10] | z-score [11] | z-score [12] | z-score [13] | z-score [14] | z-score [15] | z-score [16] | z-score [17] | z-score [18] | z-score [19] | z-score [20]
[N-]=[N+]=NCc1ccccc1[C@@H]1OC(c2ccc(OCCCO)cc2)=N[C@]1(Cc1ccccc1N=[N+]=[N-])C(=O)NCc1ccccc1 | -2.95 (inactive) | 0.639 | 21.8 (active) | 4.97 (inactive) | 3.79 (inactive) | 1.33 (inactive) | -0.33 | -0.654 (inactive) | 0.0734 (inactive) | 0.235 | 0.103 | 0.0085 | -0.829 | -0.466 | 0.22 | 1.47 | -0.385 (inactive) | -0.749 | -1.37 | -0.234 (inactive)
COc1ccc(C(O)C2C=CC3C(=O)N(C)C(=O)C3N2Nc2ccccc2)cc1OCc1ccccc1 (stereo not given) | -1.69 (inactive) | 0.0451 | 1.68 (inactive) | 1.36 (inactive) | 0.272 (inactive) | 1.1 (inactive) | -1.17 | -1.25 (inactive) | -4.36 (inactive) | -2.57 | -0.433 | -0.621 | -0.269 | -0.23 | -0.427 | -1.7 | -0.989 (inactive) | 0.324 | 0.0666 | 1.88 (inactive)
CC1CC/C=C\[C@H]2OC34C=CCN(Cc5ccccc5)C(=O)[C@H]3N(CCCCCO)C(=O)[C@@H]4C2C(=O)O1 (stereo not given in full) | -0.94 (inactive) | -0.326 | -0.365 (inactive) | -0.0369 (inactive) | -0.692 (inactive) | -0.0374 (inactive) | -0.689 | 0.852 (inactive) | -0.14 (inactive) | 1.34 | 0.482 | 0.449 | -0.069 | 1.51 | 0.599 | 0.647 | -0.478 (inactive) | -0.514 | 1.12 | 0.374 (inactive)
COCC(=C=CC[C@@H](O)c1ccc(CO)o1)CCO | 2.61 (inactive) | -0.205 | 1.6 (inactive) | -0.908 (inactive) | -0.949 (inactive) | -1.11 (inactive) | 3.11 | -1.84 (inactive) | -0.922 (inactive) | -1.06 | 2.82 | 1.72 | 0.783 | 0.178 | 1.94 | 0.281 | -0.24 (inactive) | 0.824 | -1.08 | 0.559 (inactive)
NC(=O)NCC#Cc1ccc2c(c1)[C@]1(C(=O)N2)[C@H](C(=O)NC[C@H](O)c2ccccc2)[C@H]2C(=O)O[C@H](c3ccccc3)[C@H](c3ccccc3)N2[C@@H]1c1ccc(O)cc1 | -0.765 (inactive) | -0.149 | 0.397 (inactive) | -0.0004 (inactive) | 2.63 (inactive) | -0.048 (inactive) | -0.0546 | 1.3 (inactive) | 0.02 (inactive) | 0.404 | 0.423 | -1.13 | -0.284 | -1.32 | 0.579 | -3.36 | -2.46 (inactive) | -1.16 | -1.49 | -0.471 (inactive)
COCCOC(=O)N1C(=O)[C@@]2(c3cc(C#CCCO)ccc31)[C@H](c1ccc(O)cc1)N1[C@H](c3ccccc3)[C@H](c3ccccc3)OC(=O)[C@H]1[C@@H]2C(N)=O | -0.595 (inactive) | 0.501 | 6.55 (inactive) | 1.15 (inactive) | 0.152 (inactive) | 0.311 (inactive) | -0.218 | 0.712 (inactive) | -0.952 (inactive) | 0.23 | 0.111 | -0.0323 | 1.97 | 0.189 | -0.934 | -0.958 | -1.44 (inactive) | 0.057 | -0.915 | -0.322 (inactive)
C=CCNC(=O)[C@@H]1[C@H]2C(=O)O[C@H](c3ccccc3)[C@H](c3ccccc3)N2[C@H](c2ccc(O)cc2)[C@@]12C(=O)N(C(=O)OCCOC)c1ccccc12 | 0.808 (inactive) | 0.149 | 1.35 (inactive) | -0.27 (inactive) | 0.123 (inactive) | -1.08 (inactive) | 1.64 | 0.818 (inactive) | -0.913 (inactive) | -2.08 | 0.231 | 2.01 | 0.0902 | -0.549 | -1.52 | -0.338 | 0.951 (inactive) | 0.104 | -0.0916 | 0.425 (inactive)
CC(C)CNC(=O)[C@@]1(c2ccc([N+](=O)[O-])cc2)CC(=O)N(CC23CC4CC(CC(C4)C2)C3)[C@@H]1c1ccc(CO)cc1I | -0.998 (inactive) | -0.0114 | 17.2 (active) | 3.11 (inactive) | 2.73 (inactive) | 1.41 (inactive) | -0.472 | 2 (inactive) | -1.12 (inactive) | 1.75 | -0.394 | 0.604 | -3.4 | -3.83 | -4.32 | 1.47 | -0.744 (inactive) | -0.948 | -0.674 | -2.77 (inactive)
COCCOC(=O)N1C(=O)[C@@]2(c3cc(C#CC4=CCCCC4)ccc31)[C@H](C(=O)N1CCc3cc(OC)c(OC)cc3C1)[C@H]1C(=O)O[C@H](c3ccccc3)[C@H](c3ccccc3)N1[C@@H]2c1ccccc1OCCO | 0.585 (inactive) | -0.012 | 2.4 (inactive) | 0.876 (inactive) | 0.827 (inactive) | 0.703 (inactive) | -0.113 | 1.72 (inactive) | 0.58 (inactive) | 1.99 | 0.145 | 0.299 | 0.274 | -1.37 | -1.06 | 0.0701 | 2.17 (inactive) | -0.701 | -0.72 | 0.267 (inactive)
CS(=O)(=O)CCOC(=O)C1=CC(CCCO)=CC(c2cccs2)N(Cc2cc3c(cc2Br)OCO3)C=C1C(=O)OCCS(C)(=O)=O (stereo not given) | 0.702 (inactive) | -0.0767 | 5.62 (inactive) | 0.944 (inactive) | 1.85 (inactive) | 0.479 (inactive) | 0.252 | -2.11 (inactive) | -1.1 (inactive) | -1.41 | 1.55 | 0.46 | 0.392 | -0.121 | 0.377 | 1.09 | 0.252 (inactive) | -0.308 | -0.579 | 0.885 (inactive)
CN1C(=O)C2C(C1=O)C1C=C(CCCO)C2C(c2cccs2)N1C (stereo not given) | 0.325 (inactive) | -0.274 | 1.52 (inactive) | 0.326 (inactive) | 1.31 (inactive) | 0.181 (inactive) | -0.519 | 0.108 (inactive) | 0.378 (inactive) | 1.22 | 0.0141 | -0.388 | 0.174 | 1.59 | 0.664 | 0.699 | 0.617 (inactive) | 0.257 | -0.852 | -0.396 (inactive)
CCOC(=O)C[C@H]1[C@H](OC(=O)c2ccccc2-c2ccccc2)[C@@H](NC(=O)Cc2ccc(OC)cc2)c2cc(OCCCO)ccc2N1C(=O)c1ccccc1 | -1.14 (inactive) | -0.0877 | 1.57 (inactive) | 0.316 (inactive) | 0.432 (inactive) | 0.208 (inactive) | -0.127 | 1.02 (inactive) | 1.15 (inactive) | -0.26 | 0.369 | -0.8 | 0.41 | -0.0609 | 0.0629 | 0.915 | 0.0962 (inactive) | -0.0457 | 0.213 | 0.407 (inactive)
Cc1ccc(S[C@]2(C(=O)NCC(C)C)CC(=O)N(Cc3ccccc3)[C@@H]2c2ccc(CO)cc2I)cc1 | -0.668 (inactive) | 0.0597 | 10.6 (active) | 1.16 (inactive) | 0.448 (inactive) | 0.598 (inactive) | -0.36 | 1.09 (inactive) | -2.23 (inactive) | 0.489 | 0.715 | 0.752 | 0.38 | -2.1 | -2.73 | -0.329 | -1.23 (inactive) | -0.813 | -0.528 | 0.999 (inactive)
